Among the data in PubChem BioAssay (NCI) are growth inhibition values, retold here.

About 79,000 compounds went through this panel and 15% of them were active in at least one assay; those are over-represented in the sample as a whole. A number with no mark means an inactive call. The source made the active and inactive calls. Cut-off read from the data, not from the text of the source: active = growth inhibition above about 70%; inactive = the rest.

Assay [1] is described as follows: NCI Yeast Anticancer Drug Screen. Data for the rad50 strain (AID 155).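 Note: 0% = growth of vehicle-only cultures of the same strain.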 As to conditions: S. cerevisiae rad50 strain growth inhibition, stronger effect = higher value. In outline:
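Cells are treated with compound, grown, and their growth is then scored against vehicle-only cultures of the same repair-deficient yeast strain.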

Assay [2] can be described thus: NCI Yeast Anticancer Drug Screen. Data for the mec2-1 strain (AID 157). As to conditions: S. cerevisiae mec2-1 strain, stronger effect = higher value. The essentials: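 Mutant yeast (mec2-1) grown with compound; growth inhibition relative to vehicle control reported.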
Assay [3] is described as follows: NCI Yeast Anticancer Drug Screen. Data for the sgs1 mgt1 strain (AID 161).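 Note: 0% = growth of cultures given vehicle only.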 As to conditions: S. cerevisiae sgs1 mgt1 strain, stronger effect = higher value. The essentials:
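Yeast cells carrying a defined DNA-repair defect were exposed to test compounds. Growth inhibition was measured relative to vehicle-treated controls.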

The nature of assay [4]: NCI Yeast Anticancer Drug Screen. Data for the cln2 rad14 strain (AID 165).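 Note: 0% = growth equal to vehicle treated cultures.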 As to conditions: S. cerevisiae cln2 rad14 strain, stronger effect = higher value. In outline:
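Readout is yeast growth inhibition versus vehicle-treated controls, using a strain with cln2 and rad14 alterations exposed to compound.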

Assay [5] is described as follows: NCI Yeast Anticancer Drug Screen. Data for the bub3 strain (AID 167). As to conditions: S. cerevisiae bub3 mutant strain, stronger effect = higher value. In outline: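 Part of a panel of yeast mutants defective in DNA damage repair or cell cycle regulation. Each strain is grown with compound, and inhibition is calculated relative to solvent-treated cultures.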
A short description of assay [6]: NCI Yeast Anticancer Drug Screen. Data for the mlh1 rad18 strain (AID 175). As to conditions: S. cerevisiae mlh1 rad18 strain growth inhibition, stronger effect = higher value. The essentials:
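Genetically defined yeast (DNA repair-deficient) exposed to compounds; growth inhibition determined relative to vehicle.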

Setting [7] is: at 5.0 µM (retest, dose inferred, filed as 0.5).
The mark [8] stands for this setting: at 50.0 µM (retest, dose inferred, filed as 5.0).

In the case of `COc1cc(N(CCC#N)CCC#N)ccc1/C(N=Nc1ccc(C(=O)O)cc1)=N/NC(=O)c1cc(Br)ccc1O`, the growth inhibition is 9% in assay [1] (setting [7]); 26% in assay [1] (setting [8]); 74.8% (active) in assay [1] (at 50.0 µM); 12% in assay [2] (setting [7]); 24% in assay [2] (setting [8]); 62.1% in assay [2] (at 50.0 µM). For the same compound, the growth inhibition was -13% in assay [3] (setting [7]); 20% in assay [3] (setting [8]); 25.7% in assay [3] (at 50.0 µM); 6% in assay [4] (setting [7]); 12% in assay [4] (setting [8]); 34% in assay [4] (at 50.0 µM). Also, the growth inhibition in assay [5] (setting [7]) is 14%; in assay [5] (setting [8]) it was 40%; in assay [5] (at 50.0 µM), 59.2%; in assay [6] (setting [7]) it was 8%; in assay [6] (setting [8]) it was 21%; in assay [6] (at 50.0 µM), 50.3%.

For `O=C(C[P+](c1ccccc1)(c1ccccc1)c1ccccc1)c1ccccc1`, the growth inhibition in assay [1] (setting [7]) is 0%; in assay [1] (setting [8]), 10%; in assay [1] (at 50.0 µM), 11.8%; in assay [2] (setting [7]) it was 9%; in assay [2] (setting [8]), 14%; in assay [2] (at 50.0 µM), 23.4%. Moreover, the growth inhibition in assay [3] (setting [7]) is -7%; in assay [3] (setting [8]), 11%; in assay [3] (at 50.0 µM), 22.1%; in assay [4] (setting [7]) it was 18%; in assay [4] (setting [8]), 12%; in assay [4] (at 50.0 µM), 8%. Further, the growth inhibition in assay [5] (setting [7]) is 2%; in assay [5] (setting [8]) it was 8%; in assay [5] (at 50.0 µM) it was 16.6%; in assay [6] (setting [7]) it was 5%; in assay [6] (setting [8]), -46%; in assay [6] (at 50.0 µM), 34.6%.

With `O=C1C(=O)c2cc([N+](=O)[O-])ccc2-c2ccccc21`, the growth inhibition was 45% in assay [1] (setting [7]); 97% (active) in assay [1] (setting [8]); 98.7% (active) in assay [1] (at 50.0 µM); 34% in assay [2] (setting [7]); 97% (active) in assay [2] (setting [8]); 95.8% (active) in assay [2] (at 50.0 µM). Also, the growth inhibition in assay [3] (setting [7]) was 32%; in assay [3] (setting [8]) it was 95% (active); in assay [3] (at 50.0 µM) it was 96.2% (active); in assay [4] (setting [7]), 19%; in assay [4] (setting [8]) it was 96% (active); in assay [4] (at 50.0 µM), 96.3% (active). In addition, the growth inhibition in assay [5] (setting [7]) is 43%; in assay [5] (setting [8]) it was 89% (active); in assay [5] (at 50.0 µM), 98.1% (active); in assay [6] (setting [7]) it was 54%; in assay [6] (setting [8]) it was 97% (active); in assay [6] (at 50.0 µM) it was 97.8% (active).

`CCOC(=O)C1=NN(c2ccccc2)C(=O)/C1=C\N1C(=O)/C(=C/c2cccc(O)c2)SC1=S`: the growth inhibition in assay [1] (setting [7]) is -9%; in assay [1] (setting [8]), 11%; in assay [1] (at 50.0 µM), 6.8%; in assay [2] (setting [7]), -16%; in assay [2] (setting [8]), 17%; in assay [2] (at 50.0 µM), 1.9%. Besides, the growth inhibition is -2% in assay [3] (setting [7]); 9% in assay [3] (setting [8]); 3.45% in assay [3] (at 50.0 µM); -13% in assay [4] (setting [7]); -13% in assay [4] (setting [8]); 60.5% in assay [4] (at 50.0 µM). For the same compound, the growth inhibition in assay [5] (setting [7]) was 4%; in assay [5] (setting [8]), 12%; in assay [5] (at 50.0 µM), 3.45%; in assay [6] (setting [7]), 0%; in assay [6] (setting [8]), 10%; in assay [6] (at 50.0 µM), -4.9%.

Consider `CC1(C)N=c2cc3c(cc2N1c1ccc(Cl)cc1)=Nc1ccccc1N3c1ccc(Cl)cc1`, for which the growth inhibition was 17% in assay [1] (setting [7]); -4% in assay [1] (setting [8]); 96.1% (active) in assay [1] (at 50.0 µM); 7% in assay [2] (setting [7]); -4% in assay [2] (setting [8]); 94.2% (active) in assay [2] (at 50.0 µM). For the same compound, the growth inhibition in assay [3] (setting [7]) is 16%; in assay [3] (setting [8]), 1%; in assay [3] (at 50.0 µM), 97.1% (active); in assay [4] (setting [7]) it was 10%; in assay [4] (setting [8]) it was -4%; in assay [4] (at 50.0 µM), 95.2% (active). Moreover, the growth inhibition was 7% in assay [5] (setting [7]); 1% in assay [5] (setting [8]); 94% (active) in assay [5] (at 50.0 µM); 35% in assay [6] (setting [7]); -5% in assay [6] (setting [8]); 96.3% (active) in assay [6] (at 50.0 µM).

Regarding `CC(C)(C)c1ccc(CCO)cc1`, the growth inhibition in assay [1] (setting [7]) is -10%; in assay [1] (setting [8]), 7%; in assay [1] (at 50.0 µM) it was 33.5%; in assay [2] (setting [7]), -2%; in assay [2] (setting [8]), -4%; in assay [2] (at 50.0 µM), 5.35%. Also, the growth inhibition in assay [3] (setting [7]) was -3%; in assay [3] (setting [8]), -5%; in assay [3] (at 50.0 µM) it was 12.2%; in assay [4] (setting [7]) it was -2%; in assay [4] (setting [8]), -4%; in assay [4] (at 50.0 µM), -8.05%. The growth inhibition in assay [5] (setting [7]) is 0%; in assay [5] (setting [8]), 6%; in assay [5] (at 50.0 µM) it was -4.15%; in assay [6] (setting [7]), -5%; in assay [6] (setting [8]), 2%; in assay [6] (at 50.0 µM), 19.9%.

`S=C1NC2=C(COc3ccccc32)C(c2ccc(Cl)cc2)N1` (stereo not given): the growth inhibition in assay [1] (setting [7]) is 59%; in assay [1] (setting [8]), 97% (active); in assay [1] (at 50.0 µM) it was 89.6% (active); in assay [2] (setting [7]), 70% (active); in assay [2] (setting [8]), 98% (active); in assay [2] (at 50.0 µM) it was 92.5% (active). Also, the growth inhibition in assay [3] (setting [7]) is 85% (active); in assay [3] (setting [8]) it was 98% (active); in assay [3] (at 50.0 µM), 92.5% (active); in assay [4] (setting [7]) it was 69%; in assay [4] (setting [8]) it was 97% (active); in assay [4] (at 50.0 µM), 90.5% (active). The growth inhibition in assay [5] (setting [7]) is 92% (active); in assay [5] (setting [8]), 98% (active); in assay [5] (at 50.0 µM) it was 90.8% (active); in assay [6] (setting [7]), 86% (active); in assay [6] (setting [8]), 97% (active); in assay [6] (at 50.0 µM), 83.1% (active).

In the case of `CCCCCC/C=C1\CCC(CN2CCCC2)C1=O` (stereo not given), the growth inhibition in assay [1] (setting [7]) is 52%; in assay [1] (setting [8]), 97% (active); in assay [1] (at 50.0 µM), 91% (active); in assay [2] (setting [7]), 33%; in assay [2] (setting [8]), 99% (active); in assay [2] (at 50.0 µM) it was 70.7% (active). Also, the growth inhibition in assay [3] (setting [7]) is 59%; in assay [3] (setting [8]), 96% (active); in assay [3] (at 50.0 µM) it was 90.4% (active); in assay [4] (setting [7]) it was 71% (active); in assay [4] (setting [8]), 87% (active); in assay [4] (at 50.0 µM) it was 81.9% (active). Further, the growth inhibition in assay [5] (setting [7]) is 66%; in assay [5] (setting [8]) it was 99% (active); in assay [5] (at 50.0 µM), 79.5% (active); in assay [6] (setting [7]) it was 78% (active); in assay [6] (setting [8]), 98% (active); in assay [6] (at 50.0 µM), 89.2% (active).

In the case of `CCC(C)C(N)C(=O)NC(CC(N)=O)C(=O)NC(CC(C)C)C(=O)NC(CCCCN)C(=O)NC(C)C(=O)NC(CC(C)C)C(=O)NC(C)C(=O)NC(C)C(=O)NC(CC(C)C)C(=O)NC(C)C(=O)NC(CCCCN)C(=O)NC(CCCCN)C(=O)NC(C(=O)NC(CC(C)C)C(N)=O)C(C)CC` (stereo not given), the growth inhibition in assay [1] (setting [7]) is -2%; in assay [1] (setting [8]) it was 99% (active); in assay [1] (at 50.0 µM) it was 93.3% (active); in assay [2] (setting [7]) it was 6%; in assay [2] (setting [8]) it was 100% (active); in assay [2] (at 50.0 µM), 94.2% (active). Further, the growth inhibition was -3% in assay [3] (setting [7]); 99% (active) in assay [3] (setting [8]); 93.8% (active) in assay [3] (at 50.0 µM); 4% in assay [4] (setting [7]); 98% (active) in assay [4] (setting [8]); 92% (active) in assay [4] (at 50.0 µM). For the same compound, the growth inhibition was -6% in assay [5] (setting [7]); 99% (active) in assay [5] (setting [8]); 93.6% (active) in assay [5] (at 50.0 µM); 0% in assay [6] (setting [7]); 99% (active) in assay [6] (setting [8]); 92.8% (active) in assay [6] (at 50.0 µM).

As to `CCc1oc2ccccc2c1C(=O)c1cc(Br)c(O)c(Br)c1`, the growth inhibition in assay [1] (setting [7]) is 29%; in assay [1] (setting [8]), 99% (active); in assay [1] (at 50.0 µM), 99.2% (active); in assay [2] (setting [7]), 11%; in assay [2] (setting [8]), 100% (active); in assay [2] (at 50.0 µM), 99.3% (active). For the same compound, the growth inhibition in assay [3] (setting [7]) is 8%; in assay [3] (setting [8]) it was 99% (active); in assay [3] (at 50.0 µM), 99.2% (active); in assay [4] (setting [7]), 8%; in assay [4] (setting [8]), 100% (active); in assay [4] (at 50.0 µM), 99% (active). Further, the growth inhibition was 1% in assay [5] (setting [7]); 99% (active) in assay [5] (setting [8]); 99.3% (active) in assay [5] (at 50.0 µM); 18% in assay [6] (setting [7]); 99% (active) in assay [6] (setting [8]); 99.2% (active) in assay [6] (at 50.0 µM).
